What all share (assay): DAPPL (digital affinity profiling via proximity ligation, sequencing); 10 mM Tris-HCl pH 7.5, 50 mM NaCl, 1 mM DTT, 4% glycerol, room temperature, 30 min; GST-TFs on glutathione beads, 16-mer random dsDNA library, 0.1% formaldehyde crosslink after washing; high values mean tight binding
Conditions in all cases: protein: recombinant; tags: N-terminal GST; dsDNA, one strand shown

One assay deals with T1, FLI1 (Homo sapiens, UniProt Q01543 1-452).
T1 sequence: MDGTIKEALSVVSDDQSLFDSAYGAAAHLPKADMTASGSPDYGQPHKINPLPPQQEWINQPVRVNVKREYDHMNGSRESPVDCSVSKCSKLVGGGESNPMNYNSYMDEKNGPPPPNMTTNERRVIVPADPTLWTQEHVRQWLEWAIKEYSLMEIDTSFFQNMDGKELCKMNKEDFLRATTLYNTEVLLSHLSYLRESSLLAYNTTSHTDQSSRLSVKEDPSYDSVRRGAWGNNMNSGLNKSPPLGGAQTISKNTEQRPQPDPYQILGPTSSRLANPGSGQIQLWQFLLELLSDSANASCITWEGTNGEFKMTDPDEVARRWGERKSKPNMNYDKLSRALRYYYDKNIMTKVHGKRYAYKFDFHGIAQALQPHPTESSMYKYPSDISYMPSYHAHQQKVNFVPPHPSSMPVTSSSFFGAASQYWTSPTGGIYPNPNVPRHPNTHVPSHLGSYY
The gist of the method: (§1)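 Binding signal is defined as a hexamer's read frequency for one factor over its frequency for the tag-only sample. To obtain reads, GST-fused human transcription factors were expressed in yeast, captured on glutathione beads, barcoded with DNA and pooled with that sample. Pools met 200 nmole of a 16-mer random double-stranded DNA library in Tris/NaCl/DTT/glycerol buffer for 30 min at room temperature before washing, 0.1% formaldehyde crosslinking, proximity ligation (BsaI/T4 ligase, 1 h, 37 °C), PCR and Illumina NextSeq500 sequencing.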

The next assay concerns the target T2, ELF3 (Homo sapiens, UniProt P78545 1-371).
T2 sequence: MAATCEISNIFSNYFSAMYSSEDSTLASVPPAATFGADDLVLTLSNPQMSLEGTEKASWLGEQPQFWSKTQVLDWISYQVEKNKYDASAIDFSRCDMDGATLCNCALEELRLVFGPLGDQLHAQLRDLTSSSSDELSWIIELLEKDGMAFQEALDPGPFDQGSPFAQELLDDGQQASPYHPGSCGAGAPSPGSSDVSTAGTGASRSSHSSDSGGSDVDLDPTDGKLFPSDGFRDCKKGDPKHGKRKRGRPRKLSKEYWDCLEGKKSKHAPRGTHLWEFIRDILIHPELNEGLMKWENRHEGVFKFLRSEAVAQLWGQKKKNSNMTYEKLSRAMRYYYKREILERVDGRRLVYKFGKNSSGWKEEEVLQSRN
An outline of the steps:
as §1

The target of the next assay is T3, ELF5 (Homo sapiens, UniProt Q9UKW6-2 1-255).
T3 sequence: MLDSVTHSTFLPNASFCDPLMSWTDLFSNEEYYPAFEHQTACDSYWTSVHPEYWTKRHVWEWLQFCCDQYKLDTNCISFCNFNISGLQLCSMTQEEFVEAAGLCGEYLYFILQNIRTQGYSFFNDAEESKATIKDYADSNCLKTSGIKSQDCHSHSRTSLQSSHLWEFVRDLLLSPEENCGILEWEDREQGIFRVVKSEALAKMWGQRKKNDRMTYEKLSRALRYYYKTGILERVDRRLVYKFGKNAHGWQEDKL
The gist of the method:
as §1

The next assay concerns the target T4, ELK3 (Homo sapiens, UniProt P41970 1-407).
T4 sequence: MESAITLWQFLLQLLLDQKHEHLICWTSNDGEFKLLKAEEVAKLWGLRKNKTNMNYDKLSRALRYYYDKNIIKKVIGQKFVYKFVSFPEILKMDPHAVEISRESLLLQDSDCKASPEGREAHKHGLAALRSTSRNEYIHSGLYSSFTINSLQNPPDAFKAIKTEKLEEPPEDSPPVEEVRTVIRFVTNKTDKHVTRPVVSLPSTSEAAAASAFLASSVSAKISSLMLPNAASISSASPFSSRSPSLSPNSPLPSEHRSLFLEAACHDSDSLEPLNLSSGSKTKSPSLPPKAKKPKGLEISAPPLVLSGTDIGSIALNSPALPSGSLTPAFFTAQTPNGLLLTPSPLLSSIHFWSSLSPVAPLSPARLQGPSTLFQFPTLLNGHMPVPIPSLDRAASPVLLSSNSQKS
An outline of the steps:
as §1

In another assay the target is CRX (Homo sapiens, UniProt O43186 1-299). An outline of the steps: as §1
Sequence of CRX (O43186 whole entry): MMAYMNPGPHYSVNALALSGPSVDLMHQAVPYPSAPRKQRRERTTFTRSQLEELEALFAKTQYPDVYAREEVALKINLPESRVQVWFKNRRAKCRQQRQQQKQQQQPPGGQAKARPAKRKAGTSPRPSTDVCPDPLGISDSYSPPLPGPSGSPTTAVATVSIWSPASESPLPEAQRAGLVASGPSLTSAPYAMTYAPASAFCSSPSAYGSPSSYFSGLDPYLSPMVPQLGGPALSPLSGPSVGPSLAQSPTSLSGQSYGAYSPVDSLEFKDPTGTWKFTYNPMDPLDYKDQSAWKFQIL

Results on 31 sequences are retold here after paper PMC7862700, “An all-to-all approach to the identification of sequence-specific readers for epigenetic DNA modifications on cytosine”.

With ATGCCA, the binding signal with FLI1 was 1.01 fold enrichment (6-mer frequency, TF over GST control); in the assay with ELF3 it was 1.09 fold enrichment (6-mer frequency, TF over GST control); with ELF5 it was 1.01 fold enrichment (6-mer frequency, TF over GST control).
On to GTTGAC, for which the binding signal in the assay with FLI1 is 1.11 fold enrichment (6-mer frequency, TF over GST control); with ELK3, 1.2 fold enrichment (6-mer frequency, TF over GST control); in the assay with ELF3, 1.09 fold enrichment (6-mer frequency, TF over GST control); in the assay with ELF5, 1.07 fold enrichment (6-mer frequency, TF over GST control).
For TGATAC, the binding signal in the assay with FLI1 is 1.13 fold enrichment (6-mer frequency, TF over GST control); with ELK3 it was 1.08 fold enrichment (6-mer frequency, TF over GST control); with ELF3, 1.16 fold enrichment (6-mer frequency, TF over GST control); with CRX, 1.1 fold enrichment (6-mer frequency, TF over GST control); with ELF5, 1.1 fold enrichment (6-mer frequency, TF over GST control).
Consider CCAACC, for which the binding signal in the assay with FLI1 is 1.12 fold enrichment (6-mer frequency, TF over GST control); in the assay with ELK3, 1.06 fold enrichment (6-mer frequency, TF over GST control); in the assay with ELF3 it was 1.08 fold enrichment (6-mer frequency, TF over GST control); with ELF5, 1.05 fold enrichment (6-mer frequency, TF over GST control).
With TCATGT, the binding signal was 1.14 fold enrichment (6-mer frequency, TF over GST control) with FLI1; 1.04 fold enrichment (6-mer frequency, TF over GST control) with ELF3; 1.01 fold enrichment (6-mer frequency, TF over GST control) with ELF5.
As to CGATGC, the binding signal in the assay with FLI1 was 1.13 fold enrichment (6-mer frequency, TF over GST control); with ELF3 it was 1.2 fold enrichment (6-mer frequency, TF over GST control).
Turning to CACGCA, the binding signal in the assay with FLI1 is 1.11 fold enrichment (6-mer frequency, TF over GST control); in the assay with ELK3, 1.14 fold enrichment (6-mer frequency, TF over GST control); in the assay with ELF3, 1.04 fold enrichment (6-mer frequency, TF over GST control).
In the case of CATACA, the binding signal with FLI1 was 1.11 fold enrichment (6-mer frequency, TF over GST control); in the assay with ELK3, 1.22 fold enrichment (6-mer frequency, TF over GST control).
Take AAGGGC: the binding signal in the assay with FLI1 is 1.06 fold enrichment (6-mer frequency, TF over GST control); in the assay with ELK3, 1.18 fold enrichment (6-mer frequency, TF over GST control); with ELF5, 1.04 fold enrichment (6-mer frequency, TF over GST control).
As for CATGTT, in the assay with FLI1, the binding signal is 1.05 fold enrichment (6-mer frequency, TF over GST control).
As for ACCATT, the binding signal was 1.22 fold enrichment (6-mer frequency, TF over GST control) with FLI1; 1.28 fold enrichment (6-mer frequency, TF over GST control) with ELK3; 1.17 fold enrichment (6-mer frequency, TF over GST control) in the assay with ELF3; 1.15 fold enrichment (6-mer frequency, TF over GST control) with ELF5.
As for TGTGCG, the binding signal with FLI1 is 1.03 fold enrichment (6-mer frequency, TF over GST control); in the assay with ELK3, 1.01 fold enrichment (6-mer frequency, TF over GST control); with ELF5, 1.07 fold enrichment (6-mer frequency, TF over GST control).
TTGTCA: the binding signal in the assay with FLI1 is 1.1 fold enrichment (6-mer frequency, TF over GST control); with ELK3 it was 1.13 fold enrichment (6-mer frequency, TF over GST control); in the assay with ELF5, 1.05 fold enrichment (6-mer frequency, TF over GST control).
In the case of ACAGCA, the binding signal in the assay with FLI1 is 1.01 fold enrichment (6-mer frequency, TF over GST control); with ELK3, 1.02 fold enrichment (6-mer frequency, TF over GST control).
On to TGTAAC, for which the binding signal with FLI1 was 1.29 fold enrichment (6-mer frequency, TF over GST control); with ELK3, 1.2 fold enrichment (6-mer frequency, TF over GST control); in the assay with ELF3, 1.22 fold enrichment (6-mer frequency, TF over GST control); with ELF5, 1.21 fold enrichment (6-mer frequency, TF over GST control).
With TGGCCG, the binding signal was 1.11 fold enrichment (6-mer frequency, TF over GST control) with FLI1; 1.14 fold enrichment (6-mer frequency, TF over GST control) with ELK3; 1.14 fold enrichment (6-mer frequency, TF over GST control) with ELF3.
On to GTTGTT, for which the binding signal with FLI1 is 1.17 fold enrichment (6-mer frequency, TF over GST control); with ELK3, 1.1 fold enrichment (6-mer frequency, TF over GST control); in the assay with ELF3 it was 1.13 fold enrichment (6-mer frequency, TF over GST control); in the assay with ELF5 it was 1.19 fold enrichment (6-mer frequency, TF over GST control).
Regarding CACATG, the binding signal was 1.18 fold enrichment (6-mer frequency, TF over GST control) in the assay with FLI1; 1.14 fold enrichment (6-mer frequency, TF over GST control) with ELK3; 1.04 fold enrichment (6-mer frequency, TF over GST control) with ELF3; 1.02 fold enrichment (6-mer frequency, TF over GST control) in the assay with ELF5.
For GCCCAA, the binding signal with FLI1 was 1.04 fold enrichment (6-mer frequency, TF over GST control); in the assay with ELF3 it was 1.05 fold enrichment (6-mer frequency, TF over GST control).
In the case of CATGAC, the binding signal was 1.23 fold enrichment (6-mer frequency, TF over GST control) with FLI1; 1.17 fold enrichment (6-mer frequency, TF over GST control) with ELK3; 1.15 fold enrichment (6-mer frequency, TF over GST control) with ELF3; 1.12 fold enrichment (6-mer frequency, TF over GST control) with ELF5.
For the sequence CATGCA, the binding signal is 1.1 fold enrichment (6-mer frequency, TF over GST control) with FLI1; 1.02 fold enrichment (6-mer frequency, TF over GST control) with ELK3; 1.16 fold enrichment (6-mer frequency, TF over GST control) in the assay with ELF3; 1.01 fold enrichment (6-mer frequency, TF over GST control) in the assay with ELF5.
CCCCCC: the binding signal is 1.03 fold enrichment (6-mer frequency, TF over GST control) in the assay with FLI1; 1.12 fold enrichment (6-mer frequency, TF over GST control) in the assay with ELK3; 1.28 fold enrichment (6-mer frequency, TF over GST control) with ELF3; 1.09 fold enrichment (6-mer frequency, TF over GST control) with ELF5.
GTAGCT: the binding signal in the assay with FLI1 was 1.15 fold enrichment (6-mer frequency, TF over GST control); with ELK3, 1.07 fold enrichment (6-mer frequency, TF over GST control); with ELF3, 1.18 fold enrichment (6-mer frequency, TF over GST control); with CRX, 1.02 fold enrichment (6-mer frequency, TF over GST control); in the assay with ELF5 it was 1.07 fold enrichment (6-mer frequency, TF over GST control).
For ACGACC, the binding signal was 1.18 fold enrichment (6-mer frequency, TF over GST control) with FLI1; 1.31 fold enrichment (6-mer frequency, TF over GST control) in the assay with ELK3; 1.25 fold enrichment (6-mer frequency, TF over GST control) with ELF3; 1.17 fold enrichment (6-mer frequency, TF over GST control) with ELF5.
In the case of TATGTC, the binding signal was 1.05 fold enrichment (6-mer frequency, TF over GST control) with FLI1; 1.14 fold enrichment (6-mer frequency, TF over GST control) in the assay with ELK3; 1.06 fold enrichment (6-mer frequency, TF over GST control) in the assay with ELF3; 1.05 fold enrichment (6-mer frequency, TF over GST control) with ELF5.
For the sequence CATCAT, the binding signal is 1.06 fold enrichment (6-mer frequency, TF over GST control) with FLI1; 1.1 fold enrichment (6-mer frequency, TF over GST control) with ELF3; 1.07 fold enrichment (6-mer frequency, TF over GST control) with ELF5.
With CGCCTG, the binding signal with FLI1 is 1.11 fold enrichment (6-mer frequency, TF over GST control); in the assay with ELK3, 1.06 fold enrichment (6-mer frequency, TF over GST control); with ELF3, 1.19 fold enrichment (6-mer frequency, TF over GST control); with ELF5, 1.12 fold enrichment (6-mer frequency, TF over GST control).
CCCTGA: the binding signal with FLI1 is 1 fold enrichment (6-mer frequency, TF over GST control); in the assay with ELK3, 1.12 fold enrichment (6-mer frequency, TF over GST control); with CRX it was 1.03 fold enrichment (6-mer frequency, TF over GST control); with ELF5 it was 1.06 fold enrichment (6-mer frequency, TF over GST control).
With GGTATC, the binding signal in the assay with FLI1 is 1.11 fold enrichment (6-mer frequency, TF over GST control); with ELF3 it was 1.23 fold enrichment (6-mer frequency, TF over GST control).
ATGCAG: the binding signal was 1.09 fold enrichment (6-mer frequency, TF over GST control) with FLI1; 1.05 fold enrichment (6-mer frequency, TF over GST control) in the assay with ELF3; 1.06 fold enrichment (6-mer frequency, TF over GST control) in the assay with ELF5.
For the sequence AGCGCC, the binding signal in the assay with FLI1 was 1.01 fold enrichment (6-mer frequency, TF over GST control); with ELK3 it was 1.02 fold enrichment (6-mer frequency, TF over GST control); with ELF3, 1.09 fold enrichment (6-mer frequency, TF over GST control).
